Measurements from publication PMC7862700, “An all-to-all approach to the identification of sequence-specific readers for epigenetic DNA modifications on cytosine”.

What was measured:
Experiment in all cases: DAPPL (digital affinity profiling via proximity ligation, sequencing); 10 mM Tris-HCl pH 7.5, 50 mM NaCl, 1 mM DTT, 4% glycerol, room temperature, 30 min; GST-TFs on glutathione beads, 16-mer random dsDNA library, 0.1% formaldehyde crosslink after washing; high values mean tight binding
FLI1 = biological target: T1, FLI1 (Homo sapiens, UniProt Q01543 1-452); conditions: protein: recombinant; tags: N-terminal GST; dsDNA, one strand shown
T1 sequence: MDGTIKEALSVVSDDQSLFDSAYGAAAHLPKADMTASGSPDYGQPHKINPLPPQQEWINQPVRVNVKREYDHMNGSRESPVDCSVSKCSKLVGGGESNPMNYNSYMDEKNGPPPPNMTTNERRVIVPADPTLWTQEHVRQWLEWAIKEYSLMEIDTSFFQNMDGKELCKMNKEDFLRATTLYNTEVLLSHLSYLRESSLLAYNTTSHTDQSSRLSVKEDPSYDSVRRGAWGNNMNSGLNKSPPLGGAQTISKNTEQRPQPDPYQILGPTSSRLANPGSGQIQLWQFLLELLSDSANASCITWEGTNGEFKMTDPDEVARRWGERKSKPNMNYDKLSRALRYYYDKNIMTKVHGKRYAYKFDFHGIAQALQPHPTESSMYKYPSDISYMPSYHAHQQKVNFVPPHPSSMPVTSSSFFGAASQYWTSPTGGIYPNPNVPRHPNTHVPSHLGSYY
Summary of the method: (§1)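 After expression in yeast as GST fusions, human transcription factors were bound to glutathione beads, DNA-barcoded and mixed with a tag-only sample. The pools were incubated with 200 nmole of a 16-mer random double-stranded DNA library in Tris/NaCl/DTT/glycerol buffer (30 min, room temperature), washed and crosslinked with 0.1% formaldehyde. Proximity ligation with BsaI/T4 ligase ran for 1 h at 37 °C, before PCR amplification and sequencing on an Illumina NextSeq500. Binding signal is a hexamer's read frequency for a factor divided by its frequency for the tag-only sample.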

ELK1 = biological target: T2, ELK1 (Homo sapiens, UniProt P19419 1-428); conditions: protein: recombinant; tags: N-terminal GST; dsDNA, one strand shown
T2 sequence: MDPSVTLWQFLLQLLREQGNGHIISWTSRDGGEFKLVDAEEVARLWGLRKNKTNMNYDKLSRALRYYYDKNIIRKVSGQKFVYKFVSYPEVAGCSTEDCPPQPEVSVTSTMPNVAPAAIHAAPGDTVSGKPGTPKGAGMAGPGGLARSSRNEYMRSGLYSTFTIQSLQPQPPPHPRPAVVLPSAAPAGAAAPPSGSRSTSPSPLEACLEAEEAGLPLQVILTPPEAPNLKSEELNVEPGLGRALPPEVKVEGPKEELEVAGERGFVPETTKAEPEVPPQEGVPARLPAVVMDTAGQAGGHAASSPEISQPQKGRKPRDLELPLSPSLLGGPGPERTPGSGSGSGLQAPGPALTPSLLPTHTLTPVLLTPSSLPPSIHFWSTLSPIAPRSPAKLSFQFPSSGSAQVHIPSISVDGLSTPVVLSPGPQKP
Summary of the method: as §1

GABPA = biological target: T3, GABPA (Homo sapiens, UniProt Q06546 1-454); conditions: protein: recombinant; tags: N-terminal GST; dsDNA, one strand shown
T3 sequence: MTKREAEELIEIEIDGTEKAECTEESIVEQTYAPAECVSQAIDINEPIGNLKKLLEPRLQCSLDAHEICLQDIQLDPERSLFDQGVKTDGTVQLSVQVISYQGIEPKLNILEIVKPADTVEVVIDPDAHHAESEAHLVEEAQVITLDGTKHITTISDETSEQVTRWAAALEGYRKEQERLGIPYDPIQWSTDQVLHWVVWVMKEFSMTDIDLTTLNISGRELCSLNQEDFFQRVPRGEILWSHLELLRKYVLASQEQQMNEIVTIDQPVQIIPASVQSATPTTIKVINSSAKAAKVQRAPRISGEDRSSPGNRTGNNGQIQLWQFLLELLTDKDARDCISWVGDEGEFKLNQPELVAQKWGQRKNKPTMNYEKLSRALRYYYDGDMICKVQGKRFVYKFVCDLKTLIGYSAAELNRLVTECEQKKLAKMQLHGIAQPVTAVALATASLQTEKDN
Summary of the method: as §1

ERG = biological target: T4, ERG (Homo sapiens, UniProt P11308 1-479); conditions: protein: recombinant; tags: N-terminal GST; dsDNA, one strand shown
T4 sequence: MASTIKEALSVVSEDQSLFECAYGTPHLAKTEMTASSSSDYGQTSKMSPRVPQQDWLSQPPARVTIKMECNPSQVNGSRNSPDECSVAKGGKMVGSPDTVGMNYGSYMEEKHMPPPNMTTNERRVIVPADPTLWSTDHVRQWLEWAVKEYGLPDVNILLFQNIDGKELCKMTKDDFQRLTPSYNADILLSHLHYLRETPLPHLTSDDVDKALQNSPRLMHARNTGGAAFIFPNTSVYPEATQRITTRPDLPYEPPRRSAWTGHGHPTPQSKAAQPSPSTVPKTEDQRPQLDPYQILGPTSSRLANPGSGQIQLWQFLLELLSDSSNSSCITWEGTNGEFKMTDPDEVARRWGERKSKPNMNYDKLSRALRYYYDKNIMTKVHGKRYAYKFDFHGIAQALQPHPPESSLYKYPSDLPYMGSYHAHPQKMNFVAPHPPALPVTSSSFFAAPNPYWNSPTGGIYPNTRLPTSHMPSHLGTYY
Summary of the method: as §1

ELF1 = ELF1 (Homo sapiens, UniProt P32519 1-619); conditions: protein: recombinant; tags: N-terminal GST; dsDNA, one strand shown
Sequence of ELF1 (P32519 whole entry): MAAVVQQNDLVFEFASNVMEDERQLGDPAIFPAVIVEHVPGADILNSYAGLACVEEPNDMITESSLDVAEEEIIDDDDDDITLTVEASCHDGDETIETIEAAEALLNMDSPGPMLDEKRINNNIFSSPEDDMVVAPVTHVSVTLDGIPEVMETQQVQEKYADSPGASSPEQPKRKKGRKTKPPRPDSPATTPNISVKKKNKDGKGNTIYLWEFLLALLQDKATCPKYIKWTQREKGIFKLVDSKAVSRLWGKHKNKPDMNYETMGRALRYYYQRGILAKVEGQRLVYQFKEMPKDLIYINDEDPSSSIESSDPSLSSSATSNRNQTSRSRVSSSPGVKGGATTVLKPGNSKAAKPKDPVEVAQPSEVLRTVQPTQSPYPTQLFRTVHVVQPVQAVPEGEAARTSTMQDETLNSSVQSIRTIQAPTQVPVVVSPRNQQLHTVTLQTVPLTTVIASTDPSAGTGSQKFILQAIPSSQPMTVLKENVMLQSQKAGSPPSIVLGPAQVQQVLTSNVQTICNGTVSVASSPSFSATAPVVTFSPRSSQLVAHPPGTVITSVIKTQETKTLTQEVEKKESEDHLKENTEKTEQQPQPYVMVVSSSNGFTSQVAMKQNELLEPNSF
Summary of the method: as §1

EHF = biological target: T5, EHF (Homo sapiens, UniProt Q9NZC4 1-300); conditions: protein: recombinant; tags: N-terminal GST; dsDNA, one strand shown
T5 sequence: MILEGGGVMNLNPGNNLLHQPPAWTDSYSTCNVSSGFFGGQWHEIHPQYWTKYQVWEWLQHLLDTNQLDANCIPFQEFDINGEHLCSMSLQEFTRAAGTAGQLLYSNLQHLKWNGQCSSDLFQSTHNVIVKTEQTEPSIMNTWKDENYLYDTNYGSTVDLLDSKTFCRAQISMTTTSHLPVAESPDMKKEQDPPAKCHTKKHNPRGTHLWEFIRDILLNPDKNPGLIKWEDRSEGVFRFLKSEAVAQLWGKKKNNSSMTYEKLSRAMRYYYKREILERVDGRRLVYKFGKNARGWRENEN
Summary of the method: as §1

SPI1 = SPI1 (Homo sapiens, UniProt P17947 1-270); conditions: protein: recombinant; tags: N-terminal GST; dsDNA, one strand shown
Summary of the method: as §1

SPIB = SPIB (Homo sapiens, UniProt Q01892 1-262); conditions: protein: recombinant; tags: N-terminal GST; dsDNA, one strand shown
Sequence of SPIB (Q01892 whole entry): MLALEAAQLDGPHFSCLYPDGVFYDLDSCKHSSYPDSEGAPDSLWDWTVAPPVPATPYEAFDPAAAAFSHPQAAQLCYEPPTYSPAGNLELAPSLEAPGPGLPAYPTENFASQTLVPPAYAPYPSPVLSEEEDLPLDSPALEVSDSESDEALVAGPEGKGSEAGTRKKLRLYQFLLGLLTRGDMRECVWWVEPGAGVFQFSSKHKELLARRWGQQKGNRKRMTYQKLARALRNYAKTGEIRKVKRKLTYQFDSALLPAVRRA
Summary of the method: as §1

ELK3 = biological target: T6, ELK3 (Homo sapiens, UniProt P41970 1-407); conditions: protein: recombinant; tags: N-terminal GST; dsDNA, one strand shown
T6 sequence: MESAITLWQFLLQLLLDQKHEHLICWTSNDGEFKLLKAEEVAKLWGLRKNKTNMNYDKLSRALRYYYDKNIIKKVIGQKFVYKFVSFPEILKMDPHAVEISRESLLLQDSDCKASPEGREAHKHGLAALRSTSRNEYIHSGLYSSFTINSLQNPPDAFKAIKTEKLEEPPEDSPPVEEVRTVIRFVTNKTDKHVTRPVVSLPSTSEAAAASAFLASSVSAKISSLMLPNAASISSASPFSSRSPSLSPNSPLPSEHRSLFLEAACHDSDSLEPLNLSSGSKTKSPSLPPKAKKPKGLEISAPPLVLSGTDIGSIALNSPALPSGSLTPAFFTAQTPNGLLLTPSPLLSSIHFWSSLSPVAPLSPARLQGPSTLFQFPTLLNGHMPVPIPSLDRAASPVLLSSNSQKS
Summary of the method: as §1

FEV = biological target: T7, FEV (Homo sapiens, UniProt Q99581 1-238); conditions: protein: recombinant; tags: N-terminal GST; dsDNA, one strand shown
T7 sequence: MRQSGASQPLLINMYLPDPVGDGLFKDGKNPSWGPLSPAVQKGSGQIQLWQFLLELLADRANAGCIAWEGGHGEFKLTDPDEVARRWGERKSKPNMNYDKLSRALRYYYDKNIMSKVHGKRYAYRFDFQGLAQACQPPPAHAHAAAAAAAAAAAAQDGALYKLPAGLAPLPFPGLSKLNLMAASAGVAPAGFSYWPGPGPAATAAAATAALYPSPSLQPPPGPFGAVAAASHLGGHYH
Summary of the method: as §1

ETV5 = ETV5 (Homo sapiens, UniProt P41161 1-510); conditions: protein: recombinant; tags: N-terminal GST; dsDNA, one strand shown
Sequence of ETV5 (P41161 whole entry): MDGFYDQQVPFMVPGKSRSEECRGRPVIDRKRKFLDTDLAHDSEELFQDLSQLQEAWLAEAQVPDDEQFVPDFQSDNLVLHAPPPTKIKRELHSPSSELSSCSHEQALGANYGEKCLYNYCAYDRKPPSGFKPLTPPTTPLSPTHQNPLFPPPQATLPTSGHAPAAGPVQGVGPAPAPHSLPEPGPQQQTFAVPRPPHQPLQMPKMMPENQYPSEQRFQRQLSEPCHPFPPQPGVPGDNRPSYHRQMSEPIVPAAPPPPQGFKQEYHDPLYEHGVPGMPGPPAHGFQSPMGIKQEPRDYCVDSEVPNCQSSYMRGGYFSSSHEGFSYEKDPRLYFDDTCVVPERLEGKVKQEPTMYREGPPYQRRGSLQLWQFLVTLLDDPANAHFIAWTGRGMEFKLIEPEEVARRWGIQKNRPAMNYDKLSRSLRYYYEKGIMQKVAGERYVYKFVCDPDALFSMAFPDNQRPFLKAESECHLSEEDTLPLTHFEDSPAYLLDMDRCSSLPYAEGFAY
Summary of the method: as §1

HSF1 = HSF1 (Homo sapiens, UniProt Q00613 1-529); conditions: protein: recombinant; tags: N-terminal GST; chain copies: 3; dsDNA, one strand shown
Sequence of HSF1 (Q00613 whole entry): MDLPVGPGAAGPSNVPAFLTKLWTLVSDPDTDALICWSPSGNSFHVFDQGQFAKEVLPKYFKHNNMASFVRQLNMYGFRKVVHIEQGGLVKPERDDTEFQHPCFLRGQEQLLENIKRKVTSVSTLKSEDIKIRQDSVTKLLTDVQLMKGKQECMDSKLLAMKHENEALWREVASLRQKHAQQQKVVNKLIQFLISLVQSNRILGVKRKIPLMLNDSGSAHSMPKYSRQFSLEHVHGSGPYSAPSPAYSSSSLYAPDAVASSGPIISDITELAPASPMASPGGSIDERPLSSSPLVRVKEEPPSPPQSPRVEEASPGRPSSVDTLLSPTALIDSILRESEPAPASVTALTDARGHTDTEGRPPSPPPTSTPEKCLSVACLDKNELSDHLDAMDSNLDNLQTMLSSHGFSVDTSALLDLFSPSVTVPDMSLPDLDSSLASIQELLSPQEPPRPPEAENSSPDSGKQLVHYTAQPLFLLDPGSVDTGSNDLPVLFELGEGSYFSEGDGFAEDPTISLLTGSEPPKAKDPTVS
Summary of the method: as §1

SPIC = biological target: T8, SPIC (Homo sapiens, UniProt Q8N5J4 1-248); conditions: protein: recombinant; tags: N-terminal GST; dsDNA, one strand shown
T8 sequence: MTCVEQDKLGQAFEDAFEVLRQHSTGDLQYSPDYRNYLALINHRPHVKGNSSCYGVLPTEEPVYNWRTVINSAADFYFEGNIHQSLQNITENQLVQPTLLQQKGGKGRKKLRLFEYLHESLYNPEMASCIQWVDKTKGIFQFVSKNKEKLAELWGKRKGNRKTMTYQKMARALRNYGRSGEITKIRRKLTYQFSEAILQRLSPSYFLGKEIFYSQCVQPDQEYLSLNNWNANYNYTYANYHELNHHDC
Summary of the method: as §1

ELF4 = ELF4 (Homo sapiens, UniProt Q99607 1-663); conditions: protein: recombinant; tags: N-terminal GST; dsDNA, one strand shown
Sequence of ELF4 (Q99607 whole entry): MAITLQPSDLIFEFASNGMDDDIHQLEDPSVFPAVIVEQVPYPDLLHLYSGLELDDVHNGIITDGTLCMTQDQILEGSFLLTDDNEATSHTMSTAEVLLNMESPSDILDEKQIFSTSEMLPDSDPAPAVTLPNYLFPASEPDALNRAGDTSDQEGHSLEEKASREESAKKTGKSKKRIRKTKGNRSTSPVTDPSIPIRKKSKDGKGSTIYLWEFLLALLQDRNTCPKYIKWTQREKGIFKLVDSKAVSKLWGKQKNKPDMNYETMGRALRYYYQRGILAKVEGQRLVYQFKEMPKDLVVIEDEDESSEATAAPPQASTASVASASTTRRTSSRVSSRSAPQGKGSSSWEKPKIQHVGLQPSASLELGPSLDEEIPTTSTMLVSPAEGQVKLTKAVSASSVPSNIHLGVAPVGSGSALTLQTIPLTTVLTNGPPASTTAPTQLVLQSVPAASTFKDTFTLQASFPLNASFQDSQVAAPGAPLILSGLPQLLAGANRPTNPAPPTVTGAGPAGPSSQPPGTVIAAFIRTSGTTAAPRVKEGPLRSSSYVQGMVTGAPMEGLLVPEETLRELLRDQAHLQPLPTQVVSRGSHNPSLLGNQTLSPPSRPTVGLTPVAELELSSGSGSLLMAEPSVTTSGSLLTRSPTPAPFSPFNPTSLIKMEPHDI
Summary of the method: as §1

ELK4 = biological target: T9, ELK4 (Homo sapiens, UniProt P28324-2 1-405); conditions: protein: recombinant; tags: N-terminal GST; dsDNA, one strand shown
T9 sequence: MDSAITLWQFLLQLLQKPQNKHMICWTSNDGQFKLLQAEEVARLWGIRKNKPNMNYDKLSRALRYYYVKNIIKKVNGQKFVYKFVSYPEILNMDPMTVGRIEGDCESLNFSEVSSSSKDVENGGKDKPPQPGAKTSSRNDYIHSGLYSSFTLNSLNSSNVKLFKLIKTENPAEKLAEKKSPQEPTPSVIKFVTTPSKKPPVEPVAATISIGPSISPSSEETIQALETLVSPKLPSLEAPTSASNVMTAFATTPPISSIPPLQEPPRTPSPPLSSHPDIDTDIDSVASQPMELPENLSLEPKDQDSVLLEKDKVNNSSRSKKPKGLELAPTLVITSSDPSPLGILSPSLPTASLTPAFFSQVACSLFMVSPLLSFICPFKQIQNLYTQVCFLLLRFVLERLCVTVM
Summary of the method: as §1

ETV2 = biological target: T10, ETV2 (Homo sapiens, UniProt O00321 1-342); conditions: protein: recombinant; tags: N-terminal GST; dsDNA, one strand shown
T10 sequence: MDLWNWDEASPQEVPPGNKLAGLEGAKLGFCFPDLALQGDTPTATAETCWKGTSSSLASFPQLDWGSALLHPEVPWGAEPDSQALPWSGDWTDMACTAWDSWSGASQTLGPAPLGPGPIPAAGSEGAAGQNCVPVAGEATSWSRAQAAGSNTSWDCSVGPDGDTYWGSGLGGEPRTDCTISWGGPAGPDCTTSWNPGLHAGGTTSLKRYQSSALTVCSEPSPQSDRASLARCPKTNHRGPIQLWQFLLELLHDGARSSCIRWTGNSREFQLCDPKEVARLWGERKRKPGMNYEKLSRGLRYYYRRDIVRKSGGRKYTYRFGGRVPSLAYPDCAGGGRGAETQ
Summary of the method: as §1

ELF3 = biological target: T11, ELF3 (Homo sapiens, UniProt P78545 1-371); conditions: protein: recombinant; tags: N-terminal GST; dsDNA, one strand shown
T11 sequence: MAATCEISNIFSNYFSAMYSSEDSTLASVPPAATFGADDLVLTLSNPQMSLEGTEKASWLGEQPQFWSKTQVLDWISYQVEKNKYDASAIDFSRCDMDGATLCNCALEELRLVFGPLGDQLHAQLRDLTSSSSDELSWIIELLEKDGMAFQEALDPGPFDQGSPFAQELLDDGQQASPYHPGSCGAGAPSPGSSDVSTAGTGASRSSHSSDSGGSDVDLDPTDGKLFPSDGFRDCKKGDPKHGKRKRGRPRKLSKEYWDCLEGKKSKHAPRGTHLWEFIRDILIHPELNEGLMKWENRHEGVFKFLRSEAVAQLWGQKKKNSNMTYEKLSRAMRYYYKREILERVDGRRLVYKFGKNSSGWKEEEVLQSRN
Summary of the method: as §1

CRX = CRX (Homo sapiens, UniProt O43186 1-299); conditions: protein: recombinant; tags: N-terminal GST; dsDNA, one strand shown
Sequence of CRX (O43186 whole entry): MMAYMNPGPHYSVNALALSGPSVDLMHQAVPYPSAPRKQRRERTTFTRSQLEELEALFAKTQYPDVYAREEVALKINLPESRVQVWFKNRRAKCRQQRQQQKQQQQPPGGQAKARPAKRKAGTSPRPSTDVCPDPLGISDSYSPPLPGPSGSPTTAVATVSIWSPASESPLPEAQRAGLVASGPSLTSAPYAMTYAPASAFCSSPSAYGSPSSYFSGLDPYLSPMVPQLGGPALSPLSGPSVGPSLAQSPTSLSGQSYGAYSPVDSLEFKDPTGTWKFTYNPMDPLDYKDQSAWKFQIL
Summary of the method: as §1

ETV1 = ETV1 (Homo sapiens, UniProt P50549 1-477); conditions: protein: recombinant; tags: N-terminal GST; dsDNA, one strand shown
Sequence of ETV1 (P50549 whole entry): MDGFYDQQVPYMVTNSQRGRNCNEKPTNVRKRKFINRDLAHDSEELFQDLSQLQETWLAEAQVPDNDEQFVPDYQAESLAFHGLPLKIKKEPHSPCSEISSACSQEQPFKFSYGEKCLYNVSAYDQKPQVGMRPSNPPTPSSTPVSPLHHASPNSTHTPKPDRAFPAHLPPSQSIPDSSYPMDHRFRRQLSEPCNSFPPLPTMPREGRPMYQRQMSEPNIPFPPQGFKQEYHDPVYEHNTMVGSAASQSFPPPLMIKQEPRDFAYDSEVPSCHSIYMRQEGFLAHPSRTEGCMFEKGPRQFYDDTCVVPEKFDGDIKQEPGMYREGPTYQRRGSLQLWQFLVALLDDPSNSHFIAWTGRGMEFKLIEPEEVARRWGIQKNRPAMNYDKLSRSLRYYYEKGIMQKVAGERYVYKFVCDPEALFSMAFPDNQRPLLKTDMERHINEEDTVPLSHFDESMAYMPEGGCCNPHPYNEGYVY
Summary of the method: as §1

TTGATG
binding signal (FLI1): 1.45 fold enrichment (6-mer frequency, TF over GST control) | binding signal (ELK1): 1.82 fold enrichment (6-mer frequency, TF over GST control) | binding signal (GABPA): 1.72 fold enrichment (6-mer frequency, TF over GST control) | binding signal (ERG): 1.61 fold enrichment (6-mer frequency, TF over GST control) | binding signal (ELF1): 1.64 fold enrichment (6-mer frequency, TF over GST control) | binding signal (EHF): 1.65 fold enrichment (6-mer frequency, TF over GST control) | binding signal (SPI1): 1.51 fold enrichment (6-mer frequency, TF over GST control) | binding signal (SPIB): 1.62 fold enrichment (6-mer frequency, TF over GST control) | binding signal (ELK3): 1.52 fold enrichment (6-mer frequency, TF over GST control) | binding signal (FEV): 1.52 fold enrichment (6-mer frequency, TF over GST control) | binding signal (ETV5): 1.73 fold enrichment (6-mer frequency, TF over GST control) | binding signal (HSF1): 1.43 fold enrichment (6-mer frequency, TF over GST control) | binding signal (SPIC): 1.59 fold enrichment (6-mer frequency, TF over GST control) | binding signal (ELF4): 1.63 fold enrichment (6-mer frequency, TF over GST control) | binding signal (ELK4): 1.52 fold enrichment (6-mer frequency, TF over GST control) | binding signal (ETV2): 1.53 fold enrichment (6-mer frequency, TF over GST control) | binding signal (ELF3): 1.81 fold enrichment (6-mer frequency, TF over GST control) | binding signal (CRX): 1.5 fold enrichment (6-mer frequency, TF over GST control) | binding signal (ETV1): 1.67 fold enrichment (6-mer frequency, TF over GST control)
